Hit rate of the full screen: of about 200,000 compounds, about 4,500 (2.2%) were called active. Not shown: some 12% with an inconclusive outcome. The list comes from a sample in which actives are over-represented; it also holds similar structures and randomly drawn compounds. Values without a mark were called inactive. Calls follow the shape of the dose curve; as a rule, active = well fitted inhibition curve with a large enough effect; inconclusive = small, poorly fitted or top-dose-only effect, or effect the other way; inactive = flat fitted curve, though single readings scatter.
Potency is read from the fitted curve at half-maximal effect.

The target in this test is Cruzipain (Trypanosoma cruzi) (UniProt P25779). The experiment in a line: qHTS Assay for Promiscuous and Specific Inhibitors of Cruzain (without detergent). Also: nearly all actives have a fitted effect of over 40% in size.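 As to max response, negative = inhibition: plate controls were enzyme without inhibitor for no effect and buffer without enzyme for full effect.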 The following applies: purified cruzain, Z-FR-AMC fluorescence, no detergent. An outline of the steps: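 Purified cruzain at 1.5 nM, pre-incubated 15 min with compound at room temperature in 100 mM sodium acetate pH 5.5, 5 mM DTT, 0.00005% Triton X-100. Reaction started with 2 uM Z-FR-AMC; AMC fluorescence increase over 60 s gives rate.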
Sequence of Cruzipain (Trypanosoma cruzi) (P25779 123-467 limits assumed): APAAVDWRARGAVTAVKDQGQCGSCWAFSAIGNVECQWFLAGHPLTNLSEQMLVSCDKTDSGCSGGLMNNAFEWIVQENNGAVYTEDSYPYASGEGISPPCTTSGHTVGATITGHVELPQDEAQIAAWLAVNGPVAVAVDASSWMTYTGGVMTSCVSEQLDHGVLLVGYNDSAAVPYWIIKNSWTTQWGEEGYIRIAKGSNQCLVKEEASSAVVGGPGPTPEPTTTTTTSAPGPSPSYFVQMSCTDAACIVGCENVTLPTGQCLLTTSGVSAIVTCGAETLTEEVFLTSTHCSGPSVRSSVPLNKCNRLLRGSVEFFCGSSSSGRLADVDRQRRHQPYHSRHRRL
Consider `Clc1ccccc1CSc1nncn2c1cc1occc12`, for which the max response, negative = inhibition was -9.48%.
On the same count and under the same terms, in the case of `COc1cc(C2c3c(oc4ccccc4c3=O)C(=O)N2c2nc(C)c(C)s2)ccc1O` (configuration not stated) it was -4.14%.
Consider `O=C(NC1CCc2ccccc21)C12CN(Cc3ccccc3)CC1C(c1cccc([N+](=O)[O-])c1)=NO2` (configuration not stated), for which the Potency was 12.6 µM (active).
Take `CC1(c2ccccc2)CC(C)(C)N(C(=O)c2cc([N+](=O)[O-])cc([N+](=O)[O-])c2)c2ccccc21` (configuration not stated): the Potency was 25.1 µM (active).
Consider `COc1cccc(-n2c(=O)c3c(C)c(C(=O)N(C)C)sc3n(Cc3cccc(C)c3)c2=O)c1`, for which the max response, negative = inhibition is -4.38%.
On the same count and under the same terms, in the case of `COc1ccc(S(=O)(=O)NCc2cccn2Cc2cccc(C)c2)cc1Cl` it was 6.08%.
`Nc1ncc(S(=O)(=O)Nc2ccc(OC(F)(F)F)cc2)cn1`: the max response, negative = inhibition was -3.7%.
The same measure, in the same setting: in the case of `CCOc1cccc(C(=O)Nc2nnc(S(=O)(=O)N(C)c3ccc(C)cc3)s2)c1` it was -15.4%; in that of `COc1ccccc1CNC(=O)CCn1c(=O)c2ccccc2n(CC(=O)Nc2ccc(Br)cc2F)c1=O`, -7.67%.
For `Cc1cc(C)c2oc(-c3cccc(NC(=O)c4cccc(F)c4)c3C)nc2c1`, the max response, negative = inhibition was -10.4%.
With `CCOC(=O)c1cc2c(=O)n3ccccc3nc2n(Cc2ccco2)c1=NC(=O)c1ccc(F)cc1`, the max response, negative = inhibition is -18.9%.
Same read-out and setting: in the case of `CCOc1ccc(N(CC)S(=O)(=O)N2CCCC(C(=O)NCc3ccc(Cl)cc3)C2)cc1` (configuration not stated) it was 19.9%; in that of `O=C(NCCCc1ccccc1)c1ccc2c(c1)sc1nc(-c3ccc(F)cc3)cn12`, 4.05%; in that of `Cc1ccc(Nc2c(-c3ccc(C)cc3)nc3cnccn23)cc1`, 5.6%.
On to `CCC(=O)N1CCc2cc(CNS(=O)(=O)c3ccc(Br)s3)ccc21`, for which the max response, negative = inhibition was -2.98%.
The same measure, in the same setting: in the case of `CC(C)C(=O)Nc1cccc(C(=O)Nc2ccc3c(c2)OCO3)c1` it was -8.97%.
With `COc1ccc(OCC(=O)OCC(=O)Nc2ccc(S(=O)(=O)N3CCCCC3)cc2)cc1`, the max response, negative = inhibition was 6.2%.
On to `Cc1ccc(-c2nn(CCC(=O)Nc3ccc(Cl)c(Cl)c3)c(=O)c3ccccc23)cc1`, for which the max response, negative = inhibition was -2.75%.
Same read-out and setting: in the case of `COc1cccc(Cn2c(SCc3ccc(C(=O)N4CCCCC4)cc3)nc3ccncc32)c1` it was 12.2%.
Regarding `COc1ccc(NC(=O)Cn2nnc(C(=O)NCCc3ccc(OC)c(OC)c3)c2N)cc1`, the max response, negative = inhibition was 28.4%.
Regarding `CCC(=O)N1CCc2cc(S(=O)(=O)NC(C(=O)Nc3ccc(C(C)=O)cc3)C(C)C)ccc21` (configuration not stated), the max response, negative = inhibition was -5.8%.
`Brc1ccc(/C=N/N2CCN(C3c4ccccc4-c4ccccc43)CC2)s1`: the Potency was 12.6 µM (active).
Turning to `CC1Cc2ccccc2N1C(=O)c1cc2sccc2n1Cc1ccccc1` (configuration not stated), the Potency is 25.1 µM (active).
On to `CC(=O)N1CCCc2ccc(NS(=O)(=O)c3ccc(F)cc3F)cc21`, for which the max response, negative = inhibition is 8.5%.
The same measure, in the same setting: the figure for `Cc1ccc(N=C2NC(=O)/C(=C/C=C/c3ccco3)S2)cc1C` is -3.89%; for `Cc1cccc(-n2c(C)cc(/C=N/NC(N)=S)c2C)c1` it is -26.1%.
In the case of `O=C(COC(=O)/C=C/c1cn(-c2ccccc2)nc1-c1cccnc1)Nc1ccc(Cl)cc1Cl`, the Potency is 10 µM (active).
Turning to `Cc1ccc(-c2cc(C(=O)N/N=C/C=C/c3ccco3)c3ccccc3n2)cc1C`, the Potency is 25.1 µM (active).
Turning to `O=C(CCc1nc2ccccc2c(=O)[nH]1)OCC(=O)c1cccc(Cl)c1`, the max response, negative = inhibition is -3.88%.
`O=C(Nc1nnc(S(=O)(=O)N2CCCCCC2)s1)c1cccc(Br)c1`: the max response, negative = inhibition was 6.01%.
For `CCCCCCC(=O)Nc1nc(C)c(-c2csc(Nc3cccc(OC)c3)n2)s1`, the Potency is 10 µM (active).
For the compound `COc1cc(C(=O)NCC(c2ccc(Cl)cc2)N2CCOCC2)cc(OC)c1OC` (configuration not stated), the max response, negative = inhibition was 9.67%.
Still for that read-out and setting: the figure for `Cn1c(=O)c2c(SCC(=O)N3CCc4ccccc43)nc(-c3ccc(Cl)cc3)nc2n(C)c1=O` is 16.5%; for `COc1ccc([N+](=O)[O-])cc1NC(=O)CCc1ccccc1` it is -3.31%; for `O=C(ON=C1CCN(S(=O)(=O)c2ccccc2)CC1)c1ccc(Cl)cc1` it is 20.4%.
Regarding `CCOc1ccc(N(CC)S(=O)(=O)N2CCCC(C(=O)NCc3ccc(SC)cc3)C2)cc1` (configuration not stated), the max response, negative = inhibition is 16%.
Take `Cc1ccc(-c2nc(-c3cccnc3)sc2CC(=O)Nc2ccc(C)c(Cl)c2)cc1`: the Potency was 25.1 µM (active).
Take `Cc1ccc(C)c(S(=O)(=O)c2nnn3c2nc(N2CCOCC2)c2sccc23)c1`: the max response, negative = inhibition is 0.86%.
As for `N#CCSc1nc2ccccc2c(=O)n1-c1ccccc1`, the max response, negative = inhibition was 3.22%.
In the case of `O=C(NCCc1csc(-c2ccc(C(F)(F)F)cc2)n1)C(=O)Nc1ccc(F)c(Cl)c1`, the max response, negative = inhibition is -2.67%.
Take `CCOc1ccc(-n2c(SCC(=O)NCc3ccccc3)nc3n[nH]c(C)c3c2=N)cc1`: the max response, negative = inhibition was 6.06%.
In the case of `CCOc1ccc(/C=N/NC(N)=S)cc1`, the max response, negative = inhibition was -8.04%.
Turning to `Cc1sc2ncnc(Sc3nc4ccccc4s3)c2c1C`, the max response, negative = inhibition was -16.3%.
As for `Nc1ccc(C(=O)OCC(=O)NC2CCCc3ccccc32)cc1[N+](=O)[O-]` (configuration not stated), the max response, negative = inhibition was -1.06%.
Consider `O=C(OCN1C(=O)c2ccccc2C1=O)/C(=C\c1ccco1)NC(=O)c1ccccc1`, for which the Potency is 0.398 µM (active).
With `Cc1cc(C)cc(OCc2nnc(SCC(=O)Nc3ccccc3)o2)c1`, the max response, negative = inhibition was 4.82%.
The same measure, in the same setting: in the case of `COC(=O)c1ccc(C2C(C(=O)Nc3ccccc3)=C(C)Nc3nc4ccccc4n32)cc1` (configuration not stated) it was -6.78%; in that of `CNC(=S)NNC(=O)c1sccc1OCc1ccccc1`, -0.842%; in that of `COCCNC(=O)CSc1c(C)cnc2c1c(=O)n(C)c(=O)n2C`, 7.18%.
Regarding `Cc1ccc(NC(=O)CSc2nc3ccccc3c3nc(CCn4cncc4C)nn23)cc1F`, the max response, negative = inhibition was 6.2%.
Same read-out and setting: in the case of `COc1ccc(-c2nn3c(=O)cc(CN4CCN(C(=O)c5ccc(OC)c(OC)c5)CC4)nc3s2)cc1` it was -11%.
`CCCCN1C(=O)c2[nH]nc(-c3ccccc3O)c2C1c1cccc(OCc2ccccc2)c1` (configuration not stated): the max response, negative = inhibition was -70.8%.
The same measure, in the same setting: the figure for `COC(=O)c1cnc(N2CCN(c3ccccc3OC)CC2)c2ccccc12` is 5.66%; for `C=CC(C1=CC(=O)C=CC1=O)c1ccc(O)cc1` (configuration not stated) it is -6.77%.
Same read-out and setting: the figure for `Cc1ccc(NC2(C#N)C(=O)Nc3ccccc32)cc1` (configuration not stated) is -4.74%; for `COCCn1c(=O)c(-c2cccs2)nc2cncnc21` it is 2.13%.
Regarding `Cc1ccc2nc(COc3cccc(NC(=O)c4cccc(Cl)c4)c3)cc(=O)n2c1`, the max response, negative = inhibition was -16.6%.
As for `COc1ccc([N+](=O)[O-])cc1C1NN=C(c2cccc3ccccc23)S1` (configuration not stated), the Potency was 7.94 µM (active).
As to `Cc1ccc(NC(=S)N/N=C2/CCCc3c(C)cc(C)cc32)cc1`, the Potency is 31.6 µM (active).
On to `COc1ccc(Cn2c(C(=O)O)c(CNCCc3cccs3)c3ccc(OC)cc32)cc1`, for which the max response, negative = inhibition is -3.19%.
In the case of `O=C(c1ccc(Cl)cc1)c1cnc(Nc2ccccc2)s1`, the Potency was 15.8 µM (active).
Regarding `COc1ccc(C2CC(c3cccs3)=NN2C(=O)COC(=O)c2cc3ccccc3cc2O)cc1OC` (configuration not stated), the Potency was 12.6 µM (active).

The record behind these values is PubChem BioAssay AID1476 (National Center for Advancing Translational Sciences (NCATS), 2009).
